Pol iota inh = DNA polymerase iota (human) inhibition; Q9UNA4; Potency, µM (highest dose often 115 µM), without a hit: top-dose activity, negative = inhibition, usual class: inhibitors; hit rate 1% among 390,000; Pol iota fluorescent replication assay, 10 min
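Fluorescent replication assay read twice, at 0 min and 10 min after adding 50 nM (final) substrate. Enzyme (10 nM) and compounds were first incubated 15 min at room temperature; enzyme-free buffer wells were negative controls.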
Pol kappa inh = DNA polymerase kappa (human) inhibition. Potency, µM (series often up to 107 µM), inactives show top-dose activity, negative = inhibition, actives largely listed as inhibitors. Q9UBT6. purified Pol kappa, fluorescent DNA synthesis assay, 10 min. hit rate 0.53% among 400,000; further: on the % scale 0 is the no-effect control and ±100 the full control effect
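Here, compound and 10 nM enzyme are combined for 15 min at room temperature; adding 50 nM substrate (final) starts DNA synthesis, tracked by fluorescence at 0 and 10 min against buffer-only wells.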
Pol eta inh = blocks human DNA polymerase eta activity. Potency, µM (titrated, usually from 114 µM), inactives show at the highest dose activity change, negative = inhibition, actives largely listed as inhibitors. AID 588591. recombinant Pol eta, fluorescent DNA replication assay. hit rate 1.2% among 390,000; further: on the % scale 0 is the no-effect control and ±100 the full control effect
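Pol eta at 10 nM preincubated with compounds 15 min at room temperature; reaction started with fluorescent substrate (50 nM final) and read kinetically at 0 and 10 min.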
WRN inhibitor = inhibitors of human WRN helicase; WRN helicase unwinding, fluorescent forked duplex, kinetic; hit rate 0.46% among 360,000; Potency, µM (series often up to 114 µM), for inactives: at the highest dose activity change, negative = inhibition, usual class: inhibitors; Q14191; AID 651768; further: on the % scale 0 is the no-effect control and ±100 the full control effect; nearly all actives have a fitted effect of over 55% in size
Target sequence (Q14191 whole entry, looked up): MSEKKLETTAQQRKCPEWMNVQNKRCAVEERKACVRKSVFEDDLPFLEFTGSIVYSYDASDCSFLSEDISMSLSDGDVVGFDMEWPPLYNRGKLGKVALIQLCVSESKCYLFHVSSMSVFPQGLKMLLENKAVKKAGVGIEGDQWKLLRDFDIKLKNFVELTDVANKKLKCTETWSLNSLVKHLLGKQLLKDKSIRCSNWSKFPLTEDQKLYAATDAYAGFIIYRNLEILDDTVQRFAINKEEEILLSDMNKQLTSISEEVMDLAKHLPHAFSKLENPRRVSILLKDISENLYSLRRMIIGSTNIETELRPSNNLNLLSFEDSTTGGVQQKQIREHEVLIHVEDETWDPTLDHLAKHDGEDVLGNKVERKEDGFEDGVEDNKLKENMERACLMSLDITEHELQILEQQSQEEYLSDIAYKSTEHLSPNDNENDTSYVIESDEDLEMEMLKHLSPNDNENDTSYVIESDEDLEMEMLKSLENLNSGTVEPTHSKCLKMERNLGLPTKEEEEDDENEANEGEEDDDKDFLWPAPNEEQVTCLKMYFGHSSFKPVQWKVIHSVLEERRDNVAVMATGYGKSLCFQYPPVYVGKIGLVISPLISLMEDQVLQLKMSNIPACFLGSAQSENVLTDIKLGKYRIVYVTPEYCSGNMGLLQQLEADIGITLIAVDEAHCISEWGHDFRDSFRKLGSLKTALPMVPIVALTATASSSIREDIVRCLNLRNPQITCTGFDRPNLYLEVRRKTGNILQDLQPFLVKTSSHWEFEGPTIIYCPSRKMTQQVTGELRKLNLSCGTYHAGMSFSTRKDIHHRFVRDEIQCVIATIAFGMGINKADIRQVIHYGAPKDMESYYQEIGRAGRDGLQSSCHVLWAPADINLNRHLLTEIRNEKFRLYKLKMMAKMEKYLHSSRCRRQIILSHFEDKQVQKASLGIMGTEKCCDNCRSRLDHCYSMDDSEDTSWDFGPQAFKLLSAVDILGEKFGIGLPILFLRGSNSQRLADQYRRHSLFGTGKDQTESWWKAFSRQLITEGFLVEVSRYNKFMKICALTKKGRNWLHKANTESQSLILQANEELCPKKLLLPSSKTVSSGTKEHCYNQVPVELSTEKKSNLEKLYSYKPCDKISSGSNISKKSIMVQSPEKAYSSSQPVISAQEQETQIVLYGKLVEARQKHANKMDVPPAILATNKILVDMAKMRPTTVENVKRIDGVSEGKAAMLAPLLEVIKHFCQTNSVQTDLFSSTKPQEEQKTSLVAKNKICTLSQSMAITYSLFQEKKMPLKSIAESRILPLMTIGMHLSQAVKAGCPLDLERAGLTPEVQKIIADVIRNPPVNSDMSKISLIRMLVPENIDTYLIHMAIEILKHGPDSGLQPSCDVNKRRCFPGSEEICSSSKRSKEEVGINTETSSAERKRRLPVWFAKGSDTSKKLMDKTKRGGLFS
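WRN at 20 nM final preincubated with compound 15 min at room temperature; reaction started with 100 nM fluorophore/quencher forked duplex oligonucleotide and 2 mM ATP final. Unwinding followed kinetically by red fluorescence (ex 525, em 598 nm).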
L3MBTL1 block = L3MBTL1 (human) inhibition; AlphaScreen L3MBTL1–H3K9me1 peptide binding; Q9Y468; AID 485360; Potency, µM (titrated, usually from 57.1 µM), without a hit: at the top dose activity, negative = inhibition, actives largely listed as inhibitors; hit rate 0.66% among 230,000; further: on the % scale 0 is the no-effect control and ±100 the full control effect; nearly all actives have a fitted effect of over 60% in size
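First, the protein-peptide complex forms for 30 min at room temperature (L3MBTL1 50 nM, biotinylated H3K9me1 peptide 75 nM). Next, compounds are pin-transferred and incubated 30 min. Finally, AlphaScreen beads are added and read after 30 min.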
Pol beta inh = blocks human DNA polymerase beta activity; P06746; Pol beta primer extension/strand displacement, fluorescence kinetic; Potency, µM (top dose mostly 114 µM), inactives show at the top dose activity change, negative = inhibition, most hits filed as inhibitors; hit rate 1.3% among 340,000; further: on the % scale 0 is the no-effect control and ±100 the full control effect
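Pol beta (10 nM) was preincubated with compound for 15 min at room temperature. The reaction was then started with 50 nM substrate and read immediately and after a further 10 min at room temperature.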
* hit, by the source's call; u = inconclusive; x = not tested or not shown; [ ] = another dose, or the depositor's remark. In the library only some 2.5% were active in any assay of this set; here they are far more common. The call rests on the fitted dose curve; in most records, active means well fitted curve in the direction sought with a large enough effect; inconclusive means small, poorly fitted or top-dose-only effect, or another doubt; inactive means no such curve, though single readings can be large; an effect the other way counts as inactive or inconclusive. Potency means the concentration at half of the fitted maximal effect.

SMILES	Pol iota inh	Pol kappa inh	Pol eta inh	WRN inhibitor	L3MBTL1 block	Pol beta inh
CC/C(C)=N/Nc1nc2c(c(=O)[nH]c(=O)n2C)n1Cc1ccccc1	15.8µM*	-36.5%	u	-2.7%[11.6 µM]	x	u
CCc1ccccc1NC(=S)NN	x	x	x	x	x	3.1%
O=C1ON=C(c2ccccc2)/C1=C\c1ccco1	7.8%	-18.6%	-4.0%	-6.1%	22.4µM*	31.6µM*
Cc1ccc(S(=O)(=O)N2CCCCC2)cc1NC(=O)C1CC(=O)N(Cc2ccco2)C1 (stereo not drawn)	-3.3%	-1.9%	-12.8%	-4.7%	-6.6%	x
O=C(Nc1ccc2c(c1)OCO2)c1cc2ncc(Br)cn2n1	u	-41.1%	3.55µM*	u	x	28.2µM*
N#CC(C#N)=c1ccc2c(c1)NC1(CCCCC1)N=2	2.1%	-31.0%	-14.5%	-27.5%	28.2µM*	1.0%
CCCN(CC(=O)Nc1ccccc1C)C(=O)CCl	85.0%	-0.4%	18.8%	-9.2%	-15.0%	-14.2%
CCOC(=O)CN1C(=O)C2Cc3ccccc3CN2C1=S (stereo not drawn)	1.5%	3.8%	1.7%	-0.1%	7.7%	9.1%
CNS(=O)(=O)c1cccc(C(=O)OCc2cc(=O)oc3c(C)c(O)ccc23)c1	u	-14.3%	u	-15.6%	x	10µM*
Cc1ccc(N2NC(=O)/C(=C\c3cc4c(cc3[N+](=O)[O-])OCO4)C2=O)cc1C	u	-17.4%	u	u	-15.3%	20µM*
CCOc1ccc(NC(=O)Cn2nnc(-c3nc(-c4ccncc4)no3)c2N)cc1	15.8%	-5.3%	x	x	x	17.5%
CCOc1ccccc1-c1nc(-c2ccc(NC(=O)Cc3ccc(OC)cc3)cc2)no1	u	-21.2%	u	-28.1%[57.1 µM]	3.5%	31.6µM*
COC(=O)CNC(=O)N1CCN(S(=O)(=O)c2ccc3c(ccn3C)c2)CC1	3.7%	-9.9%[60.1 µM]	-7.2%	x	x	10.1%
N/C(=N\OS(=O)(=O)c1ccccc1)c1cccnc1	-1.1%	-7.1%	-10.1%	-2.3%	10.3%	26.8%
Cc1ccc(OCCC(=O)OCC(=O)Nc2ccc(Cl)cn2)cc1	u	-37.8%	15.8µM*	-12.8%[57.1 µM]	u	-21.4%
O=C(CCN1CCN(c2ccccc2)CC1)N/N=C/c1ccc(O)c(O)c1O	1.26µM*	3.55µM*	22.4µM*	39.8µM*	5.62µM*	2.82µM*
Oc1cccc(/C=N/N=C/c2cccc(O)c2O)c1O	u	11.2µM*	2.82µM*	-14.2%[11.6 µM]	-2.3%	0.316µM*
O=C(CCc1nc2ccccc2[nH]c1=O)OCC(=O)N1CCc2ccccc21	-1.5%	-13.7%	-2.4%	3.2%	-5.7%	13.0%
Nc1nc(SCC(=O)Nc2ccc(F)cc2)[nH]c(=O)c1NC(=O)c1ccc(F)c(F)c1	9.1%	-9.5%	-15.5%	0.4%	x	8.6%
COc1ccc(NC(=O)CN2C(=O)COc3ccc(S(=O)(=O)N4CCCCCC4)cc32)cc1	-24.6%	3.4%	-17.4%	-0.1%	x	2.7%
COC(=O)CCCC1=CC2=CC(=O)C(C)(OC(=O)CCc3ccccc3)C(=O)C2=CO1 (stereo not drawn)	u	u	u	u	x	56.2µM*
CN(Cc1ccccc1)C(=O)CSc1nnc(-c2cccc(Cl)c2)o1	29.0%	1.6%	x	x	x	-26.4%
O=C1C=CC(=O)N1c1ccc2c(c1)Cc1cc(F)ccc1-2	u	2.9%	-16.9%	-19.6%	x	x
O=C(CN1CCCCCCC1)N/N=C/c1ccc([N+](=O)[O-])o1	44.7µM*	u	u	-14.7%[11.6 µM]	u	u
Cc1ccc(-n2nnc(-c3nsc(NC(=O)c4ccccc4)n3)c2C)cc1	u	-6.6%[60.1 µM]	u	x	x	1.7%
SMILES	Pol iota inh	Pol kappa inh	Pol eta inh	WRN inhibitor	L3MBTL1 block	Pol beta inh
COc1ccccc1/C=C/C=N/NC(=O)c1cc(-c2ccco2)[nH]n1	u	u	u	-21.8%	u	25.1µM*
CC(=O)Nc1nnc(SCc2cc(=O)c3cccc(Cl)c3[nH]2)s1	89.1µM*	-1.6%[60.1 µM]	-14.9%	x	x	5.1%
COc1ccc(N2CCN(C(c3ccccc3OC)c3nnnn3Cc3ccco3)CC2)cc1 (stereo not drawn)	-14.6%	-6.6%	-3.3%	-10.7%[57.1 µM]	x	15.8%
COc1ccccc1Oc1nc2c(c(=O)n(Cc3ccccc3F)c(=O)n2C)n1C	-1.1%	9.4%	-9.8%	7.2%	u	17.8µM*
CCCN1Cc2cccc(C(=O)Nc3cc(OC)cc(OC)c3)c2C1=O	-27.9%[58.9 µM]	-13.1%	-1.1%	-11.9%	-7.2%	6.6%
CCc1ccccc1NC(=O)Cn1ncc2c(C)n(Cc3ccccc3F)c(C)c2c1=O	49.5%	-5.0%	-8.5%	x	x	8.0%
CCOc1ccccc1C1C2C(=O)N(c3ccccc3)C(=O)C2ON1c1ccccc1 (stereo not drawn)	56.2µM*	-7.3%	-18.3%	-14.2%[57.1 µM]	-1.2%	5.1%
COc1ccc(S(=O)(=O)N(C(=O)c2ccco2)c2cc3sc(=O)oc3c3ccccc23)cc1	u	-14.2%	-11.5%	44.7µM*	-8.5%	-8.0%
Cc1cc(=O)oc2cc(OCC(=O)c3ccc4c(c3)NC(=O)CO4)ccc12	3.16µM*	-14.8%	u	u	1.2%	u
O=C(O)c1ccccc1N/C=C\[N+](=O)[O-]	u	-18.8%	u	-7.2%	x	25.1µM*
Oc1ccc(Cl)cc1/C=C/c1ccc2cccc(O)c2n1	62.5%	-4.9%	-23.8%	-8.4%	-8.8%	0.6%
COc1ccc(NC(=O)CN(C)C(=O)c2cnc(Cl)c(Cl)c2)cc1	39.3%	-6.4%	-20.6%	4.8%	x	92.8%
CC(=O)Nc1ccc(S(=O)(=O)CC(=O)CS(=O)(=O)c2ccc(NC(C)=O)cc2)cc1	x	x	35.5µM*	-6.6%[11.6 µM]	x	x
O=c1cc(-c2ccc(O)cc2)oc2c1ccc1ccccc12	-18.4%	10.9%	56.2µM*	-29.6%	-6.8%	x
COc1ccc(N2CCN(C(=O)NC3CCCCC3)CC2)cc1	89.1µM*	-3.1%	u	0.3%	-14.6%	-2.0%
O=c1cc(-c2ccco2)oc2c1ccc1ccccc12	39.5%	-9.5%	u	-27.9%	x	17.8µM*
Cc1nc(C(=O)N(C)C)nn1-c1ccc(Cl)cc1Cl	11.7%	-3.2%	5.9%	2.1%	11.6%	37.8%
Cc1cccc(-n2c(CCc3ccccc3)nnc2SCC(=O)c2ccccc2)c1	-7.9%	-4.4%	-26.1%	-24.9%	-5.6%	1.3%
O=c1cc(-c2cccc(O)c2)oc2cc(O)ccc12	x	-11.7%[19.4 µM]	x	x	x	x
COC(=O)Cn1c2ccc(OC)cc2c2nc(C)sc21	29.3%	-6.2%	-1.9%	1.4%	3.5%	48.1%

Source: PubChem BioAssay
